Counter-ions that a name gives are not always drawn. ± gives the standard deviation of the averaged measurements.
test system: Escherichia coli ATCC BAA-2469; experiment: percent growth inhibition of drug alone vs DMSO control; higher = more growth inhibition; settings: antibiotic (0.125x MIC): none (0.1% DMSO); 7 µM
Method: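 Prestwick drugs tested at 20 uM and 7 uM with an antibiotic at 0.125x MIC (16 mg/L when MIC >128 mg/L) against E. coli ATCC BAA-2469 (NDM-1) in CAMHB, 384-well plates, duplicate runs. Percent growth inhibition was computed from OD600 (24 h minus 0 h) relative to DMSO wells. Drug + DMSO-only wells are also given. […]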

SMILES	percent growth inhibition of drug alone [%]
Oc1cc(Cl)ccc1Oc1ccc(Cl)cc1Cl [Triclosan]	103 ± 3.2
O=C(CCCN1CCC2(CC1)C(=O)NCN2c1ccccc1)c1ccc(F)cc1 [Spiperone]	3 ± 1.4
CN1[C@@H]2CC[C@H]1C[C@@H](OC(=O)C(CO)c1ccccc1)C2 (some centres not stated) [Atropine sulfate monohydrate]	1.11 ± 0.46
C[C@]12CC[C@H](O)C[C@@H]1CC[C@@H]1[C@@H]2CC[C@]2(C)C(=O)CC[C@@H]12 [Epiandrosterone]	-0.756 ± 0.88
O=C([O-])c1ccccc1-c1c2cc(Br)c(=O)cc-2oc2[c]([Hg+])c([O-])c(Br)cc12.[Na+].[Na+].[OH-] [Merbromin]	0.201 ± 1.7
NCC1(CC(=O)O)CCCCC1 [Gabapentin]	-0.379 ± 0.84

same assay, conditions: antibiotic (0.125x MIC): none (0.1% DMSO); 20 µM

SMILES	percent growth inhibition of drug alone [%]
Oc1cc(Cl)ccc1Oc1ccc(Cl)cc1Cl [Triclosan]	107 ± 2.6
O=C(CCCN1CCC2(CC1)C(=O)NCN2c1ccccc1)c1ccc(F)cc1 [Spiperone]	2.07 ± 2.2
CN1[C@@H]2CC[C@H]1C[C@@H](OC(=O)C(CO)c1ccccc1)C2 (some centres not stated) [Atropine sulfate monohydrate]	-0.0722 ± 0.38
C[C@]12CC[C@H](O)C[C@@H]1CC[C@@H]1[C@@H]2CC[C@]2(C)C(=O)CC[C@@H]12 [Epiandrosterone]	1.48 ± 2.3
O=C([O-])c1ccccc1-c1c2cc(Br)c(=O)cc-2oc2[c]([Hg+])c([O-])c(Br)cc12.[Na+].[Na+].[OH-] [Merbromin]	38.2 ± 18
NCC1(CC(=O)O)CCCCC1 [Gabapentin]	-1.41 ± 0.8
